Results on ten compounds are retold here after PubChem BioAssay (NCATS).

The nature of the test: qHTS Assay for Identifying Gametocytocidal Compounds (AID 743244).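 Also: actives lower the fluorescent signal which means gametocytes are killed.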 To be noted: P. falciparum 3D7 stage III-V gametocytes, alamarBlue, 72 h; max response: hits give low values. The essentials:
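Viability read-out was resazurin reduction (alamarBlue, 24 h) measured at Ex 525/Em 598 nm. Beforehand, late-stage (III-V) 3D7 P. falciparum gametocytes at 20,000 cells/well were incubated with compound 72 h at 37C under 5% CO2.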
On the technique in general: In qHTS, concentration-response curves come from the screen itself.

Results filed as inconclusive are left out. Values without a mark were called inactive. Calls follow the shape of the dose curve; as a rule, active = well fitted curve in the direction sought with a large enough effect; inconclusive = small, poorly fitted or top-dose-only effect, or another doubt; inactive = no such curve, though single readings can be large or run the other way.
% is scaled to controls: 0 for no effect and ±100 for the full control effect.

Take `CC1(C)S[C@@H]2[C@H](NC(=O)[C@H](N)c3ccccc3)C(=O)N2[C@H]1C(=O)OCOC(=O)[C@@H]1N2C(=O)C[C@H]2S(=O)(=O)C1(C)C`: the max response was 8.04%.
Consider `O=C[C@H](O)[C@@H](O)[C@H](O)[C@H](O)CO`, for which the max response is -1.25%.
The same measure for `COC(=O)C1=C(C)NC(C)=C(C(=O)O[C@H]2CCN(Cc3ccccc3)C2)[C@H]1c1cccc([N+](=O)[O-])c1`: 22.4%.
Take `Cc1c(N)nc(C(CC(N)=O)NCC(N)C(N)=O)nc1C(=O)NC(C(=O)NC(C)C(O)C(C)C(=O)NC(C(=O)NCCc1nc(-c2nc(C(=O)NCCCN[C@@H](C)c3ccccc3)cs2)cs1)C(C)O)C(O[C@@H]1O[C@@H](CO)[C@@H](O)[C@H](O)[C@@H]1O[C@H]1O[C@H](CO)[C@@H](O)[C@H](OC(N)=O)[C@@H]1O)c1cnc[nH]1` (stereo not given in full): the max response is 6.97%.
The value for `O=C1O[C@@H]2[C@@H](O)[C@H](O)O[C@@H]2[C@H]1O` was 3.86%; that for `CC(=O)O[C@H]1CC[C@@]2(C)C(=CC[C@H]3[C@@H]4CC[C@H](C(C)=O)[C@@]4(C)CC[C@@H]32)C1` was 3.94%; that for `CN[C@@H]1CCc2[nH]c3ccc(C(N)=O)cc3c2C1` was -0.658%.
Take `CC(C(=O)O)c1ccc(C2CCCCC2)c2ccccc12` (stereo not given): the max response is 16%.
The same measure for `Cc1cc(-n2c(=O)[nH]c(=O)n(C)c2=O)ccc1Oc1ccc(S(=O)(=O)C(F)(F)F)cc1`: -1.23%; for `CCCCCCCCCCCCCCCC(=O)OCCC1CCN(CCCN2c3ccccc3Sc3ccc(S(=O)(=O)N(C)C)cc32)CC1`: -11.1%.
